# Measured values published in PubChem BioAssay (NCATS).
# Where “and” joins values, the source holds several entries; their conditions need not be identical. Equal entries are not always repeated. Results filed as inconclusive are left out. Where a call stands in place of a potency, no number is given. A number with no mark means an inactive call. Calls of active or inactive are those of the source. Calls come from the whole dose curve; as a rule, active = well fitted inhibition curve with a large enough effect; inconclusive = small, poorly fitted or top-dose-only effect; inactive = flat fitted curve, though single readings scatter.
# Experiments:
# P93_24 = experiment: qHTS profiling for inhibitors of Plasmodium falciparum proliferation (AID 504749); note: potency is the fitted concentration of half-maximal effect; conditions: P. falciparum in erythrocytes, SYBR Green DNA, 72 h; series mostly up to 28.7 µM
# In short: (§1)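 Infected RBCs, 0.3% parasitemia/2.5% Hct final; cpd 72 h, 37 C, 5% CO2; lysis buffer with saponin/triton/SYBR Green I, o/n RT dark; FI 485/535; norm. to artemisinin (0.29 uM) and DMSO.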
# P94_40 = experiment: as above; conditions: P. falciparum in erythrocytes, SYBR Green DNA, 72 h; series mostly up to 28.7 µM
# In short: as §1
# PAD = experiment: as above; conditions: P. falciparum in erythrocytes, SYBR Green DNA, 72 h; series mostly up to 28.7 µM
# In short: as §1
# PC15 = experiment: as above; conditions: P. falciparum in erythrocytes, SYBR Green DNA, 72 h; series mostly up to 28.7 µM
# In short: as §1
# PC26 = experiment: as above; conditions: P. falciparum in erythrocytes, SYBR Green DNA, 72 h; series mostly up to 28.7 µM
# In short: as §1
# PC49 = experiment: as above; conditions: P. falciparum in erythrocytes, SYBR Green DNA, 72 h; series mostly up to 28.7 µM
# In short: as §1
# SC27B = experiment: as above; conditions: P. falciparum in erythrocytes, SYBR Green DNA, 72 h; series mostly up to 28.7 µM
# In short: as §1
# TAB109 = experiment: as above; conditions: P. falciparum in erythrocytes, SYBR Green DNA, 72 h; series mostly up to 28.7 µM
# In short: as §1
# TAB113 = experiment: as above; conditions: P. falciparum in erythrocytes, SYBR Green DNA, 72 h; series mostly up to 28.7 µM
# In short: as §1
# TAB165 = experiment: as above; conditions: P. falciparum in erythrocytes, SYBR Green DNA, 72 h; series mostly up to 28.7 µM
# In short: as §1
# W2 = experiment: as above; conditions: P. falciparum in erythrocytes, SYBR Green DNA, 72 h; series mostly up to 28.7 µM
# In short: as §1
# MCC-13 = experiment: qHTS assay to identify novel small-molecules to repurpose for Merkel cell carcinoma treatment (AID 1296009); conditions: MCC and control cell lines, CellTiter-Glo viability, 72 h; series mostly up to 46 µM
# In short: (§2)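 72 hr, 37 degree celsius; NPC 8-pt / MIPE 11-pt dose response; compound pinned in DMSO; CellTiter-Glo, 10 min RT, luminescence; normalized to no-cell and DMSO controls.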
# MCC-26 = experiment: as above; conditions: MCC and control cell lines, CellTiter-Glo viability, 72 h; series mostly up to 46 µM
# In short: as §2
# HaCat = experiment: Cytotoxic Profiling of Annotated Libraries Using Quantitative High-Throughput Screening (AID 1296008); conditions: Five cell lines viability, CellTiter-Glo ATP luminescence, 48-72 h; max response: hits give low values; note: potency is the fitted concentration of half-maximal effect
# In short: (§3)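 Cytotoxicity was measured as CellTiter-Glo ATP luminescence, read after 10 min at room temperature. Compound treatment of the cells lasted 48 or 72 hr at 37 degrees Celsius in a qHTS format.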
# KB-3-1 = experiment: as above; conditions: Five cell lines viability, CellTiter-Glo ATP luminescence, 48-72 h; max response: hits give low values
# In short: as §3
# NIH3T3 = experiment: as above; conditions: Five cell lines viability, CellTiter-Glo ATP luminescence, 48-72 h; max response: hits give low values
# In short: as §3
# Note: nearly all actives have a fitted effect of over 60% in size.
structure (smiles),measurement,setting,value
Cc1[nH]cnc1CN1CCc2c(c3ccccc3n2C)C1=O,Potency,P93_24,inactive
same,Potency,P94_40,inactive
same,Potency,PAD,inactive
same,Potency,PC15,inactive
same,Potency,PC26,inactive
same,Potency,PC49,inactive
same,Potency,SC27B,inactive
same,Potency,TAB109,inactive
same,Potency,TAB113,inactive
same,Potency,TAB165,inactive
same,Potency,W2,inactive
same,Potency,MCC-13,inactive
same,Potency,MCC-26,inactive
Cc1ccccc1CNc1ncnc2c1ncn2C1OC(CO)C(O)C1O (configuration not stated),Potency,P93_24,inactive
same,Potency,P94_40,inactive
same,Potency,PAD,inactive
same,Potency,PC15,inactive
same,Potency,PC26,inactive
same,Potency,PC49,inactive
same,Potency,SC27B,inactive
same,Potency,TAB109,inactive
same,Potency,TAB113,inactive
same,Potency,TAB165,inactive
same,Potency,W2,inactive
Nc1nc2ccc([N+](=O)[O-])cc2s1,Potency,HaCat,27.3 µM (active)
same,max response,KB-3-1,-15.7%
same,Potency,MCC-13,inactive
same,Potency,MCC-26,inactive
N=c1ccn2c(n1)O[C@H]1[C@H](O)[C@@H](CO)O[C@H]12,Potency,P93_24,inactive
same,Potency,PAD,inactive
same,Potency,PC15,inactive
same,Potency,PC26,inactive
same,Potency,PC49,inactive
same,Potency,SC27B,inactive
same,Potency,TAB109,inactive
same,Potency,TAB113,inactive
same,Potency,TAB165,inactive
same,Potency,W2,inactive
same,max response,KB-3-1,33.6%
C[S+](CC[C@H](N)C(=O)O)C[C@H]1O[C@@H](n2cnc3c(N)ncnc32)[C@H](O)[C@@H]1O (some centres not stated),Potency,PC15,inactive
same,Potency,PC26,inactive
same,Potency,PC49,inactive
same,Potency,SC27B,inactive
same,Potency,W2,inactive
same,max response,KB-3-1,16.4% and -2.48%
CCN(CC)CCCCNc1ncc2cc(-c3c(Cl)cccc3Cl)c(NC(=O)NC(C)(C)C)nc2n1,Potency,HaCat,20.6 µM (active)
same,Potency,NIH3T3,1.16 µM (active)
CC(=O)[C@]1(O)Cc2c(O)c3c(c(O)c2[C@@H](O[C@H]2C[C@H](N)[C@H](O)[C@H](C)O2)C1)C(=O)c1c(O)cccc1C3=O,Potency,P93_24,7.94 µM (active)
same,Potency,P94_40,10 µM (active)
same,Potency,PAD,12.6 µM (active)
same,Potency,PC15,7.94 µM (active)
same,Potency,PC49,8.91 µM (active)
same,Potency,SC27B,12.6 µM (active)
same,Potency,TAB109,7.08 µM (active)
same,Potency,TAB113,7.08 µM (active)
same,Potency,TAB165,5.01 µM (active)
same,Potency,W2,4.26 µM (active)
same,Potency,KB-3-1,4.61 µM (active) and 5.17 µM (active)
Oc1c(Br)cc(Br)c2cccnc12,Potency,P93_24,inactive
same,Potency,P94_40,inactive
same,Potency,PAD,inactive
same,Potency,PC15,inactive
same,Potency,PC26,inactive
same,Potency,PC49,inactive
same,Potency,SC27B,inactive
same,Potency,TAB109,inactive
same,Potency,W2,inactive
same,Potency,MCC-13,inactive
same,Potency,MCC-26,inactive
CC[C@H]1OC(=O)[C@H](C)[C@@H](O[C@H]2C[C@@](C)(OC)[C@@H](O)[C@H](C)O2)[C@H](C)[C@@H](O[C@@H]2O[C@H](C)C[C@H](N(C)C)[C@H]2O)[C@](C)(O)C[C@@H](C)C(=O)[C@H](C)[C@@H](O)[C@]1(C)O,max response,KB-3-1,12% and -5.16%
C=CCN1C(=O)C(CC(C)C)NC1=S (configuration not stated),Potency,P93_24,inactive
same,Potency,P94_40,inactive
same,Potency,PAD,inactive
same,Potency,PC15,inactive
same,Potency,PC26,inactive
same,Potency,PC49,inactive
same,Potency,SC27B,inactive
same,Potency,TAB109,inactive
same,Potency,TAB113,inactive
same,Potency,TAB165,inactive
same,Potency,W2,inactive
same,max response,KB-3-1,11.7% and 6.26%
O=C(O)[C@H](O)[C@@H](O)[C@H](O)[C@H](O)CO,Potency,P93_24,inactive
same,Potency,P94_40,inactive
same,Potency,PAD,inactive
same,Potency,PC15,inactive
same,Potency,PC26,inactive
same,Potency,PC49,inactive
same,Potency,SC27B,inactive
same,Potency,TAB109,inactive
same,Potency,TAB113,inactive
same,Potency,TAB165,inactive
same,Potency,W2,inactive
same,max response,KB-3-1,1.75% and -7.15%
O=C(O)c1cc(O)c(O)c(O)c1,Potency,P94_40,inactive
same,Potency,PAD,inactive
same,Potency,PC15,inactive
same,Potency,PC26,inactive
same,Potency,PC49,inactive
same,Potency,SC27B,inactive
same,Potency,TAB109,inactive
same,Potency,W2,5.36 µM (active)
CC1OC1P(=O)(O)O (configuration not stated),Potency,P93_24,inactive
same,Potency,P94_40,inactive
same,Potency,PAD,inactive
same,Potency,PC15,inactive
same,Potency,PC26,inactive
same,Potency,PC49,inactive
same,Potency,SC27B,inactive
same,Potency,TAB113,inactive
same,Potency,TAB165,inactive
same,Potency,W2,inactive
O=c1cc(-c2ccccc2)oc2ccccc12,Potency,HaCat,34 µM (active)
same,Potency,KB-3-1,199 nM (active)
same,Potency,MCC-13,inactive
same,Potency,MCC-26,inactive
CCCCCC[C@@H](O)C/C=C\CCCCCCCC(=O)O,Potency,P93_24,inactive
same,Potency,P94_40,inactive
same,Potency,PAD,inactive
same,Potency,PC15,inactive
same,Potency,PC26,inactive
same,Potency,PC49,inactive
same,Potency,SC27B,inactive
same,Potency,TAB109,inactive
same,Potency,TAB113,inactive
same,Potency,TAB165,inactive
same,Potency,W2,inactive
same,max response,KB-3-1,-2.77% and 6.21% and -9.38%
O=C(O)/C=C/C(O)c1ccc(Cl)cc1 (configuration not stated),Potency,P93_24,inactive
same,Potency,P94_40,inactive
same,Potency,PAD,inactive
same,Potency,PC15,inactive
same,Potency,PC26,inactive
same,Potency,PC49,inactive
same,Potency,SC27B,inactive
same,Potency,TAB109,inactive
same,Potency,TAB113,inactive
same,Potency,TAB165,inactive
same,Potency,W2,inactive
same,max response,KB-3-1,-6.79%
CO/N=C(\C(=O)N[C@@H]1C(=O)N2C(C(=O)O)=C(COC(C)=O)CS[C@H]12)c1csc(N)n1 (stereo in doubt),max response,KB-3-1,-7.91%
O=C(O)COc1ccc(C(=O)c2cccs2)c(Cl)c1Cl,Potency,P93_24,inactive
same,Potency,P94_40,inactive
same,Potency,PAD,inactive
same,Potency,PC15,inactive
same,Potency,PC26,inactive
same,Potency,PC49,inactive
same,Potency,SC27B,inactive
same,Potency,TAB109,inactive
same,Potency,TAB113,inactive
same,Potency,TAB165,inactive
same,Potency,W2,inactive
same,max response,KB-3-1,-1.65% and 4.87%
C#C[C@]1(O)CC[C@H]2[C@@H]3CCc4cc(O)ccc4[C@H]3CC[C@@]21C,Potency,P93_24,inactive
same,Potency,P94_40,inactive
same,Potency,PAD,inactive
same,Potency,PC15,inactive
same,Potency,PC26,inactive
same,Potency,PC49,inactive
same,Potency,SC27B,inactive
same,Potency,TAB109,inactive
same,Potency,TAB113,inactive
same,Potency,TAB165,inactive
same,Potency,W2,inactive
same,Potency,HaCat,4.73 µM (active)
same,max response,NIH3T3,-26.3%
NC(=O)C(c1ccccc1)(c1ccccc1)[C@@H]1CCN(CCc2ccc3c(c2)CCO3)C1,Potency,PAD,inactive
same,Potency,W2,1.69 µM (active)
COc1cc(/C=C/C(=O)CC(=O)/C=C/c2ccc(O)c(OC)c2)ccc1O,Potency,PC26,9.53 µM (active)
same,Potency,PC49,inactive
same,Potency,W2,6.75 µM (active)
same,max response,KB-3-1,44.3%
